Results reported in PubChem BioAssay (NCATS).
“And” between values parts separate entries of the source, which are not always exact repeats. Equal entries are not always repeated. Results filed as inconclusive are left out. The source made the active and inactive calls. Unless noted, calls come from the whole dose curve; as a rule, active = well fitted curve in the direction sought with a large enough effect; inconclusive = small, poorly fitted or top-dose-only effect, or another doubt; inactive = no such curve, though single readings can be large; an effect the other way counts as inactive or inconclusive.

Key:
[1] = qHTS to identify inhibitors of the type 1 interferon - major histocompatibility complex class I in skeletal muscle: primary screen against the NCATS Mechanism Interrogation Plate v5.0 (MIPE) Libary (AID 1347411); note: nearly all actives have a fitted effect of over 65% in size;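 for activity change, negative = inhibition: plate controls were vehicle for no effect and reference inhibitor for full effect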
In short: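 Luminescence from CRISPR HiBit-tagged endogenous HLA-B in human myoblasts reported MHC class I level after 24 h of IFN-beta (4 ng/ml) plus compound. Compounds ran as 11-point 1:3 series, top 46 uM final.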

[2] = Primary qHTS for inhibitors of nuclear receptor binding SET domain protein 2 (NSD2) in an isogenic RCH-ACV NSD2 p.E1099K mutant (9B) (AID 1645876); note: nearly all actives have a fitted effect of over 70% in size
[3] = Primary qHTS for inhibitors of nuclear receptor binding SET domain protein 2 (NSD2) in an RCH-ACV wild type WT cells (2C) (AID 1645877); note: nearly all actives have a fitted effect of over 70% in size
[4] = target: Glutathione peroxidase 1 (Homo sapiens) (UniProt P07203); assay: Primary qHTS Assay for Inhibitors of Recombinant Selenoprotein Glutathione Peroxidase 1 (GPX1) (AID 1845191); note: nearly all actives have a fitted effect of over 65% in size
Sequence of Glutathione peroxidase 1 (Homo sapiens) (P07203 whole entry, looked up): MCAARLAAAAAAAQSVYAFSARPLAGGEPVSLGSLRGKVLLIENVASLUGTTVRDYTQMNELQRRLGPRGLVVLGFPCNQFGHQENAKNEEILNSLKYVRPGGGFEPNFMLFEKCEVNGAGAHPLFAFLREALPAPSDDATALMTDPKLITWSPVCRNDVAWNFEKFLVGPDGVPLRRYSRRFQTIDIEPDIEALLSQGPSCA
In short: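 NADPH consumption tracked by fluorescence at 340/450 nm between t=0 and t=15 min, room temperature. Final mix: 10 nM GPX1, 100 nM glutathione reductase, 1 mM GSH, 0.5 mM NADPH, 0.5 mM cumene hydroperoxide, 0.01% BSA; 30 min compound–enzyme preincubation.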

[5] = target: Phospholipid hydroperoxide glutathione peroxidase GPX4 (Homo sapiens) (UniProt P36969); assay: Primary qHTS Assay for Inhibitors of Recombinant Selenoprotein Glutathione Peroxidase 4 (GPX4) (AID 1845192); conditions: outcome: dose series up to 50 µM unless noted; note: nearly all actives have a fitted effect of over 65% in size; for activity change, negative = inhibition: % is set by controls: 0 for no effect and ±100 for the full control effect
Sequence of Phospholipid hydroperoxide glutathione peroxidase GPX4 (Homo sapiens) (P36969 whole entry, looked up): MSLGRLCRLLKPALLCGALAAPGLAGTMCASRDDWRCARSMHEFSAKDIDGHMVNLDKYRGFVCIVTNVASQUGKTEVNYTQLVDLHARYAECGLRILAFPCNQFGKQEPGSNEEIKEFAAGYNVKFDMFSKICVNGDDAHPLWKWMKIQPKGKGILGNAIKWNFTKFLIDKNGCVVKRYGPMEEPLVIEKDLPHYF
In short: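 NADPH consumption followed by fluorescence at 340/450 nm, t=0 and after 15 min at room temperature. Reaction started with cumene hydroperoxide (0.5 mM final) after 30 min compound–GPX4 preincubation; final 200 nM GPX4, 100 nM GR, 1 mM GSH, 0.5 mM NADPH.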

[6] = qHTS drug screen for cell cycle checkpoint inhibitors in PARPi-resistant BRCA-mutant ovarian cancer cell lines. (AID 1963452; calls by dose curve); conditions: PEO1/OlaR viability, CellTiter-Glo luminescence, 96 h; for Z-AUC: stronger effect = lower value
In short: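 PEO1, PEO4 and PEO1/OlaR ovarian cancer cells, 600 per well, exposed 96 h at 37C to a dilution series. Viability read by CellTiter-Glo luminescence, normalized to DMSO and empty wells; activity summarized as Z-AUC.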

[7] = qHTS assay to identify inhibitors of the type 1 interferon - major histocompatibility complex class I in skeletal muscle: Counter screen cell viability and HiBit confirmation (AID 1347412); conditions: iHSKM muscle cells + IFN-b, HiBiT or CellTiter-Glo, 24 h; for activity change, negative = inhibition: at 45.9 µM (top of the series); for activity change, negative = inhibition: % is set by controls: 0 for no effect and ±100 for the full control effect; for all read-outs here: nearly all actives have a fitted effect of over 60% in size
In short: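 Luminescence read-out: Nano-Glo HiBiT lytic signal from C-terminally HiBiT-tagged HLA-B in CRISPR-edited human myoblasts, plus CellTiter Glo ATP as viability counter screen. IFN-beta 4.0 ng/ml; 24 hrs treatment at 37 C, 5% CO2.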

[8] = measured here: PEO1 parental Z-AUC
Potency is the fitted concentration of half-maximal effect.

Row | Compound | Potency [1] | Potency [2] | Potency [3] | Potency [4] | Potency [5] | Z-AUC [6] | Z-AUC [6, 8] | Z-AUC ([6]; measured here: PEO4 Z-AUC) | Potency ([7]; HiBiT) | activity change, negative = inhibition ([7]; Viability) | Potency [6] | Potency ([7]; Viability)
1 | CN(Cc1ccc(/C=C/C(=O)NO)cc1)CC12CC3CC(CC(C3)C1)C2 | 330 nM (active) | 0.263 µM (active) | 0.209 µM (active) | inactive | inactive | -0.476 (inactive) | -0.953 | -1.12 | 351 nM (active) | -18.3% (inactive) |  | 
2 | CC(=O)c1cc2c(o1)C(=O)c1ccccc1C2=O | 523 nM (active) | 1.86 µM (active) | 1.32 µM (active) | 1.29 µM (active) |  |  | -1.52 | -1.88 | 249 nM (active) |  | 0.549 µM (active) | 394 nM (active)
3 | CC(=O)Nc1cc(Oc2ccc3c(nc(Nc4ccc(F)cc4F)n3C)c2C)ccn1 | 262 nM (active) | 11.8 µM (active) | 2.63 µM (active) | inactive | inactive | -0.216 (inactive) | -0.646 | -1.5 | 1110 nM (active) |  |  | 
4 | CC(=O)NCC(=O)N1[C@@H]2CC[C@H]1c1ccc(Nc3ncc(C(F)(F)F)c(NC4CCC4)n3)cc12 | 4660 nM (active) | 0.59 µM (active) | 0.166 µM (active) | inactive | inactive | -0.104 (inactive) | -0.113 | -0.17 | 3130 nM (active) | -29.6% (inactive) |  | 
5 | Cc1ncsc1-c1ccc([C@H](C)NC(=O)[C@@H]2C[C@@H](O)CN2C(=O)[C@@H](NC(=O)COCCCOCCNC(=O)C[C@@H]2N=C(c3ccc(Cl)cc3)c3c(sc(C)c3C)-n3c(C)nnc32)C(C)(C)C)cc1 | 208 nM (active) | 0.0148 µM (active) | 0.0186 µM (active) | inactive | inactive | -2.25 (inactive) | -2.46 | -2.23 | 394 nM (active) | -12.4% (inactive) |  | 
6 | COC(=O)c1ccc([C@H]2c3[nH]c4ccccc4c3C[C@H](C(=O)OC)N2C(=O)CCl)cc1 | 829 nM (active) | 0.148 µM (active) | 0.148 µM (active) | inactive | inactive | -1.5 (inactive) | 0.403 | -0.118 | 496 nM (active) |  |  | 787 nM (active)
7 | CN(C)C/C=C/C(=O)Nc1ccc(C(=O)N2CCC[C@@H](Nc3ncc(Cl)c(-c4c[nH]c5ccccc45)n3)C2)cc1 | 1470 nM (active) | 0.166 µM (active) | 0.132 µM (active) | inactive | inactive | -1.88 (inactive) | -2.59 | -2.1 | 1110 nM (active) | 26.2% (inactive) |  | 
8 | O=C(O)c1ccc(O)c2ncccc12 | inactive | 20.9 µM (active) |  | inactive | inactive | 1.08 (inactive) | 0.983 | 1.08 |  |  |  | 
9 | NC(=O)/C(=C/n1cnc(-c2cc(C(F)(F)F)cc(C(F)(F)F)c2)n1)c1cncnc1 | 3300 nM (active) | 0.417 µM (active) | 0.235 µM (active) | inactive | inactive | -0.773 (inactive) | -2.06 | -1.68 | 1570 nM (active) |  |  | 
10 | CCc1c(-c2ccccc2C)nc2c(C#N)c[nH]n2c1=O | 829 nM (active) and 1.31 µM (active) | inactive | inactive |  | inactive | 1.17 (inactive) and -0.599 (inactive) | 1.23 and -0.433 | 1.49 and -0.54 | 1.4 µM (active) and 787 nM (active) | 16.2% (inactive) and -8.52% (inactive) |  | 
11 | CN1CCN(c2ccc3nc(-c4cc(C(C)(C)C)c(OCCCC(=O)NCCCN=[N+]=[N-])c(C(C)(C)C)c4)[nH]c3c2)CC1 | 13100 nM (active) | 7.42 µM (active) | 6.61 µM (active) | inactive |  | 0.842 (inactive) | 0.24 | 0.156 |  |  |  | 24900 nM (active)
12 | Clc1cccc(-c2ccc(-c3nnc(CCCc4ccc5cccnc5n4)o3)cc2)c1 | inactive | inactive | inactive | inactive | inactive | 1.61 (inactive) | 1.52 | 1.67 |  |  |  | 
13 | CCC[C@H](NC(=O)/C(C#N)=C/c1cccc(Br)n1)c1ccccc1 | 4150 nM (active) | 11.8 µM (active) | 13.2 µM (active) | inactive | inactive | 0.211 (inactive) | 0.0929 | 0.0816 | 6250 nM (active) |  |  | 
14 | COc1ccc(N2C(=O)N(c3c(C)cccc3Cl)Cc3cnc(Nc4ccc(C5CCN(C)CC5)cc4OC)nc32)nc1 | 14700 nM (active) | 3.32 µM (active) | 3.72 µM (active) | inactive | inactive | -1.61 (inactive) | -1.1 | -0.332 | 14000 nM (active) |  |  | 
15 | C=CC(=O)N1CC/C(=C\c2ccc(F)c([N+](=O)[O-])c2)C(=O)/C(=C/c2ccc(F)c([N+](=O)[O-])c2)C1 | 658 nM (active) | 0.0833 µM (active) | 0.059 µM (active) | inactive | inactive |  | -2.29 | -2.19 | 222 nM (active) |  | 0.219 µM (active) | 
16 | CN(CCOc1ccc(C[C@H](Nc2ccccc2C(=O)c2ccccc2)C(=O)O)cc1)c1ccccn1 | inactive | inactive | inactive | inactive |  | 0.115 (inactive) and 0.904 (inactive) | 0.442 and 0.488 | 0.445 and 0.87 |  |  |  | 
17 | Nc1nc(F)nc2c1ncn2C1OC(COP(=O)(O)O)C(O)C1O (stereo not given) | inactive | 2.95 µM (active) |  |  |  |  |  |  |  |  |  | 

Row | Compound | Potency [1] | Potency [2] | Potency [3] | Potency [4] | Potency [5] | Z-AUC [6] | Z-AUC [6, 8] | Z-AUC ([6]; measured here: PEO4 Z-AUC) | Potency ([7]; HiBiT) | activity change, negative = inhibition ([7]; Viability) | Potency [6] | Potency ([7]; Viability)
18 | CC#Cc1cncc(-c2ccc3c(c2)[C@@]2(N=C(C)C(N)=N2)C2(CCC(OC)CC2)C3)c1 (stereo not given in full) | inactive | inactive | inactive | inactive | inactive | 1.27 (inactive) | 0.521 | 0.345 |  |  |  | 
19 | CNC(=O)[C@@H](NC(=O)[C@H](CC(C)C)[C@H](O)C(=O)NO)C(C)(C)C | inactive | 18.6 µM (active) | 13.2 µM (active) |  | inactive | 1.14 (inactive) | 0.454 | 0.976 |  |  |  | 
20 | O=c1[nH]nc2c3c(cccc13)NC(CN1Cc3ccccc3C1)=N2 | inactive | 20.9 µM (active) | 18.6 µM (active) | inactive | inactive | -0.263 (inactive) | -0.113 | -0.251 |  |  |  | 
21 | Cc1ccc(-c2ccc(C)cn2)nc1 | inactive | inactive | inactive | inactive | inactive | 1.52 (inactive) | 0.85 | 1.74 |  |  |  | 
22 | CN(Cc1ccccc1)C(=O)c1ccc(S(=O)(=O)Nc2ccccc2)cc1 | inactive |  |  | inactive | inactive | -0.829 (inactive) | -0.00385 | 0.744 |  |  |  | 
23 | NC1=N[C@@]2(c3cc(NC(=O)c4ccc(F)cn4)ccc3F)COC[C@H]2CS1 | inactive | inactive | inactive | inactive | inactive | 1.41 (inactive) | 0.672 | 0.598 |  |  |  | 
24 | C[C@H]1[C@H](C)CC[C@]2(C(=O)O)CC[C@]3(C)C(=CC[C@@H]4[C@@]5(C)CC[C@H](O)C(C)(C)[C@@H]5CC[C@]43C)[C@H]12 | inactive | inactive | inactive |  | inactive | 0.556 (inactive) | 0.879 | 0.501 |  |  |  | 
25 | CC(/C=C1\SC(=S)N(CC(=O)O)C1=O)=C\c1ccccc1 | inactive | inactive | inactive | 7.28 µM (active) and 3.21 µM (active) | 12.8 µM (active) and 12.6 µM (active) | 1.25 (inactive) | 1.33 | 1.77 |  |  |  | 
26 | Cc1c(-c2cnccn2)ssc1=S | inactive | 16.6 µM (active) | 13.2 µM (active) |  |  | -0.037 (inactive) | 0.595 | 0.421 |  |  |  | 
27 | Cc1c(CN2CCN(C(=O)[C@H](C)O)CC2)sc2c(N3CCOCC3)nc(-c3cnc(N)nc3)nc12 | 262 nM (active) | 0.0417 µM (active) | 0.0742 µM (active) | inactive | inactive | 0.0318 (inactive) | 0.386 | 0.839 |  |  |  | 
28 | C=CC(=O)Nc1cccc(Oc2nc(Nc3ccc(N4CCN(C)CC4)c(F)c3)nc3[nH]ccc23)c1 | 20800 nM (active) | 1.48 µM (active) | 1.32 µM (active) | inactive | inactive | -1.38 (inactive) | -0.613 | -0.658 |  |  |  | 
29 | c1ccc(CNCc2ccc(CN3CCCNCCNCCCNCC3)cc2)nc1 | inactive | inactive | inactive | inactive | inactive | 1.17 (inactive) | 1.27 | 1.11 |  |  |  | 
30 | CC(=NNC(=O)c1cccc(S(=O)(=O)N2CCOCC2)c1)c1cc(Cl)ccc1O | inactive | 2.09 µM (active) | 1.48 µM (active) |  |  |  |  |  |  |  |  | 
31 | O=C(/C=C/c1cccnc1)NCCCCC1CCN(C(=O)c2ccccc2)CC1 | inactive | 0.0019 µM (active) | 0.0047 µM (active) | inactive | inactive |  | -2.84 | -2.61 |  |  | 0.0436 µM (active) | 
32 | C[C@H](NC(=O)[C@H]1NCC[C@@H]1O)c1ccc(-c2noc(CCC3CCCC3)n2)cc1 | inactive | inactive | inactive | inactive | inactive | 0.833 (inactive) | 0.65 | 0.666 |  |  |  | 
33 | OC1CCC([C@H](O)C[C@H]2c3c(F)cccc3-c3cncn32)CC1 (stereo not given in full) | inactive | inactive | inactive | inactive | inactive | -0.0426 (inactive) | 0.377 | 0.204 |  |  |  | 
34 | COc1ccc(C(=O)N2CCN(c3ccc4c(c3)CCC(=O)N4)CC2)cc1OC | inactive | inactive | inactive | inactive | inactive | -0.238 (inactive) | 0.0272 | 0.0147 |  |  |  | 
